Sfp inh = qHTS Assay for Inhibitors of Bacillus subtilis Sfp phosphopantetheinyl transferase (PPTase); 4'-phosphopantetheinyl transferase ffp (Bacillus subtilis), Q9F4F7; Biochemical Sfp PPTase activity, qHTS; Potency, µM, usual class: inhibitors; hit rate 3.5% among 310,000;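 further: the enzyme is Sfp with the accession as filed and its product quenches rhodamine fluorescence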
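Fluorescence-quenching assay: 15 nM Sfp-PPTase preincubated 15 min at room temperature with compound, then 5 uM rhodamine-CoA and 12.5 uM BHQ-2-labelled YbbR peptide added. Fluorescence (ex 525/em 598 nm) read at start and after 30 min; difference gives rate.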
PLK1 PBD inh = qHTS for Inhibitors of PLK1-PDB (polo-like kinase 1 - polo-box domain): Primary Screen; Plk1 PBD binding of FITC phosphopeptide, fluorescence polarization; Potency, µM, actives largely listed as inhibitors; hit rate 2.8% among 360,000; further: series mostly up to about 57 µM; nearly all actives have a fitted effect of over 65% in size
VDR inh = Inhibitors of the vitamin D receptor (VDR): qHTS. Vitamin D3 receptor (Homo sapiens), P11473. VDR-SRC2-3 peptide fluorescence polarization, 2 h. Potency, µM, hits mostly inhibitors. hit rate 0.93% among 400,000. AID 504847, 2011
Target sequence (P11473 whole entry, looked up): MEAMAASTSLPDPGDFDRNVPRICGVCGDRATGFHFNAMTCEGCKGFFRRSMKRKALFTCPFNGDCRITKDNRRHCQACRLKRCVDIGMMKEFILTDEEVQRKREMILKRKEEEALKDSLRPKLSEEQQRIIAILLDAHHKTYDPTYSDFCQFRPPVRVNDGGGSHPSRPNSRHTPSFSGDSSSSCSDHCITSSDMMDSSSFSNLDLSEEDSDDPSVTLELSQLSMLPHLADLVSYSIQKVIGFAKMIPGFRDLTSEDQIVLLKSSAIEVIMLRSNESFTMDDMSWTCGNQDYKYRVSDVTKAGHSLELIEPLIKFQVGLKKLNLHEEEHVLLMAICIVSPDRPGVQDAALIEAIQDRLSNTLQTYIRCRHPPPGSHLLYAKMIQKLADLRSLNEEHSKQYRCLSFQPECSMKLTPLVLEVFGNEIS
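Two reagent solutions held at 4 deg C in the dark were dispensed, compounds pinned at 23 nl, and the mixture incubated 2 h at room temperature. Read-out: fluorescence polarization of VDR–SRC2-3 peptide binding.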
Tau fluor counter = Counterscreen qHTS for Inhibitors of Tau Fibril Formation, Fluorescence Polarization; tau K18 P301L Alexa594 fluorescence, heparin fibrillization; hit rate 0.93% among 280,000; AID 1463, 2008; Potency, µM (titrated, usually from 57.7 µM); further: nearly all actives have a fitted effect of over 55% in size
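Human tau K18 P301L (15 uM unlabeled, 0.24 uM Alexa 594-labeled) in 100 mM sodium acetate pH 7 with 20 uM heparin, 6 hr at 37 C. ThT 30 uM added, 1 hr ambient; Alexa 594 FP and total fluorescence read at 555/632 nm.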
Tau fibril FP = qHTS for Inhibitors of Tau Fibril Formation, Fluorescence Polarization. K18 P301L tau heparin fibrillization, Alexa594 FP, 6 h. AID 1468, 2008. Potency, µM (top dose mostly 57.7 µM), most hits filed as inhibitors. Microtubule-associated protein tau (Homo sapiens), P10636. hit rate 0.39% among 280,000; further: nearly all actives have a fitted effect of over 55% in size
Target sequence (P10636 561-689 P618L limits assumed): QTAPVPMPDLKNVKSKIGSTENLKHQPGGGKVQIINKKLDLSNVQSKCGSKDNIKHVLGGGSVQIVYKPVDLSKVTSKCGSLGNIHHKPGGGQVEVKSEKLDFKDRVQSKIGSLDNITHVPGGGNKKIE
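Read-out: fluorescence polarization of Alexa 594-labeled tau (0.24 uM), 555 nm excitation, 632 nm emission. Mixtures held 15 uM unlabeled K18 P301L, compound and 20 uM heparin, pH 7 acetate buffer, incubated 6 hr at 37 C.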
Tau ThT inhib = qHTS for Inhibitors of Tau Fibril Formation, Thioflavin T Binding. Microtubule-associated protein tau (Homo sapiens), P10636. Potency, µM (titrated, usually from 57.4 µM), most hits filed as inhibitors. AID 1460, 2008. recombinant tau K18 P301L, heparin-induced fibrillization, ThT fluorescence. hit rate 2.1% among 270,000; further: nearly all actives have a fitted effect of over 55% in size
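ThT emission at 510 nm, taken 1 hr after adding 30 uM dye, quantifies aggregates formed when 20 uM heparin acts on human tau K18 P301L for 6 hr at 37 C.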
Hits are given with their value; - = inactive; ? = inconclusive; . = not tested or not shown; [ ] = remark or other dose. A selection: hits, their analogues and other compounds. The true share with any hit is near 6%. The call rests on the fitted dose curve; in most records, active means well fitted curve in the direction sought with a large enough effect; inconclusive means small, poorly fitted or top-dose-only effect, or another doubt; inactive means no such curve, though single readings can be large; an effect the other way counts as inactive or inconclusive.

SMILES	Sfp inh	PLK1 PBD inh	VDR inh	Tau fluor counter	Tau fibril FP	Tau ThT inhib
Cn1cccc1/C=C1\SC(=S)N(NC(=O)c2ccccc2O)C1=O	?	-	-	?	-	7.94µM
CC(C)(C)c1ccc(OC(=O)Nc2ccc(O)c(C(=O)O)c2)cc1	50µM	-	-	?	-	?
Cc1ccc(N2C(=O)c3cccc4c(C(=O)O)ccc(c34)C2=O)cc1	-	-	.	-	-	-
CC(C)(CCC(=S)N1CCOCC1)C1CCCCC1	-	11.9µM	?	.	.	.
CC(=O)Nc1cccc(CCc2nc3ccccc3[nH]2)c1	-	?	71µM	.	.	.
CCOC(=O)c1c(C2COc3ccccc3O2)csc1N (centres undefined)	-	-	-	25µM[quencher]	-	?
CNC(=S)N(Cc1ccc(OC)cc1)Cc1cc2cccc(C)c2[nH]c1=O	-	13µM	?	-	-	-
COc1cc(C2/C(=C(/O)c3ccccc3)C(=O)C(=O)N2c2ccccn2)ccc1O (centres undefined)	-	-	-	-	-	-
COC(=O)Nc1sc2c(c1C(=O)NCc1ccco1)CCCC2	79µM	-	-	-	-	-
Cc1cccc(N2CCN(C(=S)c3ccc4c(c3)OCO4)CC2)c1	.	11µM	79µM	.	.	.
CCCC[n+]1c(C)sc2ccc(C)cc21	-	-	?	-	-	-
CN(C)CCN(Cc1ccccc1)S(=O)(=O)c1ccc2[nH]c(=O)ccc2c1	.	.	-	-	-	-
COC(=O)c1ccccc1NC(=O)CSc1n[nH]c(-c2cccnc2)n1	-	21µM	-	-	-	-
NC(=O)NC(=O)CSc1nnc(-c2ccco2)n1Cc1ccccc1	-	-	-	-	-	-
NC(=S)N/N=C/c1coc2ccc(O)cc2c1=O	1.6µM	-	-	-	-	?
S=C(Nc1ccccc1)Nc1ccc2cn[nH]c2c1	-	?	-	?	-	8.9µM
Cc1cc(C)c2nc(-c3ccccn3)cc(C(=O)NCc3ccco3)c2c1	56.2µM	-	-	-	?	?
O=S(=O)(c1ccc(Br)s1)N1CCN(c2cccc(C(F)(F)F)c2)CC1	.	.	-	?	?	-
COc1ccc(S(=O)(=O)N2CCN(C(=O)/C=C/c3ccco3)CC2)cc1	.	-	-	.	.	.
CCOC(=O)N1CCN(C(=O)CCCn2c(=S)[nH]c3ccsc3c2=O)CC1	56µM	-	-	-	-	?
Nc1sc(Cc2ccccc2)cc1C(=O)c1c(-c2ccccc2)[nH]c2ccccc12	.	18.9µM	.	.	.	.
CCOC(=O)c1cccc(NC(=O)CCc2c(C)nn(-c3ccc(N4CCCC4)nn3)c2C)c1	.	.	-	-	-	?
O=C(NCc1cccnc1)c1ccc(Cl)c(S(=O)(=O)N2CCOCC2)c1	-	-	-	.	.	.
Cc1nc2sc(C(c3ccco3)N3CCN(c4ccccc4)CC3)c(O)n2n1 (centres undefined)	?	-	-	-	-	-
Cc1ccc(Cl)cc1NC(=O)C1CCN(C(=O)c2cnn(-c3ccccc3)c2-n2cccc2)CC1	.	.	-	-	-	?
SMILES	Sfp inh	PLK1 PBD inh	VDR inh	Tau fluor counter	Tau fibril FP	Tau ThT inhib
CNC(=S)NNc1nc(N2CCOCC2)nc(N2CCOCC2)n1	2.2µM	-	-	-	-	-
CSc1ccc(CCNC(=O)c2ccc3c(c2)nc2n3CCC(C)C2)cc1 (centres undefined)	.	.	-	-	-	?
COc1ccc(Nc2c3c(nc4ccc(NC(=O)/C=C/c5cccc(OC)c5OC)cc24)CCCC3)cc1OC	.	.	-	?	-	14µM
CCOC(=O)c1c(NC(=O)c2cc3nc(-c4ccc(Br)cc4)cc(C(F)(F)F)n3n2)sc(C(C)=O)c1C	.	.	-	-	-	-
CN(C)/C=N/C(=S)Nc1ccccc1F	-	-	-	-	-	-
COc1ccc(C(=O)Nc2ccc(N3CCCC3)cc2)cc1	79µM	?	-	16µM[quencher]	-	7.9µM
CC(=O)c1cccc(OCC(=O)Nc2cccc(C(=O)Nc3c(C)n(C)n(-c4ccccc4)c3=O)c2)c1	.	19µM	-	.	.	.
CCOC(=O)CSC1=C(C#N)C(=O)NC(c2ccc(OC)c(OC)c2)S1 (centres undefined)	40µM	12µM	?	-	-	?
O=C(O)c1ccc(COc2ccccc2/C=C2\NC(=O)N(Cc3ccc(F)cc3)C2=O)cc1	-	67µM	-	-	-	-
COc1ccccc1N1CCNC(C)C1=O (centres undefined)	-	8.44µM	79.4µM	.	.	.
Cc1ccccc1NC(=O)Nc1nnc(Cc2ccc([N+](=O)[O-])cc2)s1	-	-	-	-	-	-
CCCCCCCCN1C(=O)[C@H](CC(=O)NCCCOCCCC)C[C@@]2(C(=O)OCC)CCCC=C12	.	-	.	.	.	.
CCC(=O)N1CCN(c2ccc(NC(=O)c3ccc(N4CCOCC4)c([N+](=O)[O-])c3)cc2)CC1	-	-	-	.	.	.
CCCOc1cccc(C(=O)Nc2ccc(-c3cc4ccccc4oc3=O)c(C)c2)c1	.	.	-	-	-	-
CCn1c(=O)c(C(=O)NNC(=O)c2ccccc2)c(O)c2ccccc21	-	-	-	.	.	.
Nc1ccc(O)c2c1C(=O)c1ccccc1C2=O	?	?	?	-	-	-
Cc1ccc(-c2csc(NS(=O)(=O)c3cccc(F)c3)n2)o1	.	24µM	?	.	.	.
CC(C)C(N)c1csc(Nc2ccc(C(=O)c3ccccc3)cc2)n1 (centres undefined)	.	-	.	.	.	.
CCOc1ccc(NC(=O)NCC2CCN(c3ccc(OC)cc3)C2)cc1 (centres undefined)	-	-	-	?	-	?
O=C(O)c1cc([N+](=O)[O-])ccc1NCCCc1ccccc1	-	-	?	-	-	3.5µM
CCOc1ccc(C(=O)Nc2cccc(OCc3cc(=O)n4cc(C)sc4n3)c2)cc1	.	.	-	-	?	-
CCOC(=O)CSC1=C(C#N)C(=O)NC(c2ccc(OC)cc2)S1 (centres undefined)	45µM	12µM	?	-	-	?
CCC(=O)N1CCc2cc(Br)cc(S(=O)(=O)N3CCN(c4ccc(C)cc4)C(C)C3)c21 (centres undefined)	.	.	-	-	-	-
CCOC(=O)c1c(Oc2ccc(C(C)=O)cc2)nnc(-c2ccccc2)c1-c1ccccc1	.	.	-	-	-	-
CNC(=O)c1cc2cccc(OC)c2oc1=O	-	-	-	-	-	-
Cc1sc2nc[nH]c(=S)c2c1-c1ccccc1	-	?	89µM	-	-	-
CC(C)CN1C(=O)/C(=C/c2ccco2)NC1=S	35µM	?	-	-	?	?

Source: PubChem BioAssay (National Center for Advancing Translational Sciences (NCATS))
